Screens (PubChem)
The list is not random: actives were taken first. Their share in the collection is about 1.4%.
uPA generation – cell surface uPA generation inhibition | AID 540303 | Potency, µM (highest dose often 38.3 µM), most hits filed as inhibitors | 0.31% of 330,000 active | cell surface uPA generation assay, qHTS; active = well fitted inhibition curve with a large enough effect; inconclusive = small, poorly fitted or top-dose-only effect; inactive = no such curve, though single readings can be large or run the other way; tested in mouse RAW 264.7 cells; also: nearly all actives have a fitted effect of over 55% in size
KCNH2 3.1 block – blocks the human KCNH2 3.1 channel isoform | activity change, % (tested at about 1.8 µM) | 0.95% of 340,000 active | U2OS KCNH2 3.1, thallium flux FluxOr; stronger effect = lower value | AID 720553;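 active = maximum activity change below -70%; inconclusive = maximum activity change from -70% to -50%; inactive = maximum activity change above -50%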;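 also: thallium influx rate constant from kinetic fluorescence after stimulation buffer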
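Kinetic fluorescence (2 min after stimulation buffer) measures Tl+ influx through KCNH2 3.1 expressed by viral transduction in U2OS cells; the rate constant is normalized against DMSO controls serving as positive and negative references.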
MmCpn inh – blocks the Methanococcus maripaludis chaperonin Mm-Cpn. purified Mm-Cpn ATPase, ADP Transcreener TR-FRET. 0.031% of 330,000 active. AID 504842. Potency, µM (top dose mostly 76.9 µM), most hits filed as inhibitors; also: nearly all actives have a fitted effect of over 80% in size
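Eu-cryptate anti-ADP/ADP-d2 competition gives a ratio inversely related to ADP. Enzyme at 25 nM was pre-exposed to compound for 10 min, then given 10 uM ATP for 30 min, 37°C throughout.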
hERG WT inh – KCNH2 (human, wildtype) channel inhibition; Q12809; U2OS, BacMam KCNH2, thallium flux FluxOr; stronger effect = lower value; activity change, % at 1.84 µM; 0.37% of 340,000 active; AID 720551;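 active = maximum activity change below -70%; inconclusive = maximum activity change between -70% and -50%; inactive = maximum activity change above -50%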
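U2OS cells were transduced with wild-type KCNH2 virus (2.03 x 10^8 / mL) for 4 h at room temperature, then cultured overnight at 37 C. Thallium flux was read with FluxOr dye. Rate constants were normalized to DMSO controls.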
p53 reactivation – re-activators of mutant p53; Potency, µM (top dose mostly 92.2 µM), most hits filed as activators; 0.063% of 320,000 active; H1299 p53-A138V BP100-luciferase reporter, luminescence, 24 h; also: nearly all actives have a fitted effect of over 45% in size
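p53-null H1299 cells stably carrying temperature-sensitive p53-A138V and a BP100-luciferase reporter were pinned with compounds (4-point, 1:5 series) and held 24 hrs at 37 deg C. Luminescence was read 10 min after detection reagent.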
ASM inhibitor – inhibitors of human secretory acid sphingomyelinase; placental ASM, HMU-PC fluorogenic substrate, 60 min; Potency, µM (titrated, usually from 57.5 µM), hits mostly inhibitors; 0.006% of 340,000 active; AID 504937
Target sequence (P17405 47-631 limits assumed): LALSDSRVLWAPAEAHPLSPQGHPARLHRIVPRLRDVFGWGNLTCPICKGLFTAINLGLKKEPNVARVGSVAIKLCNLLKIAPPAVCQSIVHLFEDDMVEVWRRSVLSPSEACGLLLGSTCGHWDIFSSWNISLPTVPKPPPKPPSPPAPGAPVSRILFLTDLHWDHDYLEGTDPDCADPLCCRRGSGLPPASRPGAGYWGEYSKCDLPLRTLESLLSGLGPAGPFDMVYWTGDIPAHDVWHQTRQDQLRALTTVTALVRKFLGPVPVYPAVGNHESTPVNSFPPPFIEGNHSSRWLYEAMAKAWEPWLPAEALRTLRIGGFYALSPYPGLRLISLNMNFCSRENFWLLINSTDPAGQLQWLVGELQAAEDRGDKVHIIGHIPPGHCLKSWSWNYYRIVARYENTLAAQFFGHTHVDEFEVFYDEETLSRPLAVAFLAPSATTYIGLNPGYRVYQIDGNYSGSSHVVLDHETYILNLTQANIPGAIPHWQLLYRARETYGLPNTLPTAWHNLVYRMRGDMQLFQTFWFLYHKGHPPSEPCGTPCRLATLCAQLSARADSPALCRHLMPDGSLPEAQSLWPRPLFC
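Fluorogenic HMU-PC substrate (9 uM final) is turned over by placental ASM in 60 min at 37 C after a 10 min compound preincubation. Reaction ended by alkaline stop (pH 10), with fluorescence read at 386/447 nm.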
Large screens that a line does not name were inactive. Unless noted, calls follow the shape of the dose curve; as a rule, active = well fitted curve in the direction sought with a large enough effect; inconclusive = small, poorly fitted or top-dose-only effect, or another doubt; inactive = no such curve, though single readings can be large; an effect the other way counts as inactive or inconclusive.

O=C(c1ccc(Cl)cc1)N1CCC2CC1c1cc(-c3ccccc3)ccc12 (stereo not given)	none (no result: MmCpn inh, p53 reactivation)
COc1ccc(/C=C/C(=O)N2CCCc3ccccc32)c(OC)c1	hERG WT inh -79
COc1ccc(N(C)S(=O)(=O)c2cccc(C(=O)N3CCN(c4cccc(C)c4C)CC3)c2)cc1	none (no result: MmCpn inh, p53 reactivation)
CS(=O)(=O)c1ccc2nc(NC3(C(F)(F)F)N=C4SCCN4C3=O)sc2c1 (stereo not given)	hERG WT inh -85
CC1(C)OC2COC(c3[nH]nc4c(=O)[nH]c(=O)[nH]c34)C2O1 (stereo not given)	none (no result: uPA generation, MmCpn inh, p53 reactivation, ASM inhibitor)
CCOC(=O)C1CCCN(C(=O)c2ccc(S(=O)(=O)Nc3ccccc3OC)cc2)C1 (stereo not given)	none
Cc1ccc(S(=O)(=O)/N=C2\SC(CC(=O)Nc3ccc(F)cc3)C(=O)N2c2ccccc2)cc1 (stereo not given)	none
COc1ccc2cc(C[C@@H]3CC[C@@H](CO)O3)ccc2c1	uPA generation inconclusive, p53 reactivation inconclusive
COc1ccccc1CN(C)C(=O)CSCC(=O)Nc1ccccc1F	none
O=S(=O)(Cc1ccc(Cl)cc1)NCc1cccnc1	KCNH2 3.1 block -78
O=C(c1cccnc1)N1CCc2ccccc2C1	MmCpn inh 56µM
Cc1ccc(C(=O)Nc2ccnc(-c3cccnc3)n2)cc1	KCNH2 3.1 block -109
COc1cc(-c2noc(C)c2/C=C/c2ccc(C(=O)O)cc2)cc(OC)c1OC	uPA generation inconclusive
Cc1ccc(NC(=O)c2ncn(CCCNCCCc3ccccc3)n2)cc1C	uPA generation inconclusive, KCNH2 3.1 block -91, hERG WT inh -80 (no result: MmCpn inh, p53 reactivation)
COc1ccc(C2c3ccc4ccccc4c3Oc3ncn(CCN(C)C)c(=N)c32)cc1 (stereo not given)	none
O=C1NC(=O)C2(CCCc3ccc([N+](=O)[O-])cc32)N1 (stereo not given)	none (no result: uPA generation, MmCpn inh, p53 reactivation, ASM inhibitor)
CCN(C(=O)CSc1ccccn1)C1CCCCC1	none
Cc1ccn2c(Cc3ccccc3)c(-c3ccc(Br)cc3)nc2c1	KCNH2 3.1 block -74 (no result: uPA generation, MmCpn inh, p53 reactivation, ASM inhibitor)
COc1ccc(-c2csc3nc(C(C)(C)C)oc(=O)c23)cc1OC	uPA generation inconclusive
O=C(CN1CCN(S(=O)(=O)N2CCCCCC2)CC1)Nc1ccc(Br)cc1	KCNH2 3.1 block inconclusive, hERG WT inh -101.3
CN(Cc1ccco1)c1ncnc2ccc(-c3ccc4c(c3)OCCO4)cc12	none (no result: uPA generation, KCNH2 3.1 block, hERG WT inh, p53 reactivation, ASM inhibitor)
COc1ccccc1C(=O)Nc1ccccc1SC(=O)c1ccccc1OC	uPA generation inconclusive, p53 reactivation 13µM
CCCCOc1ccc(S(=O)(=O)n2c(C)nc3ccccc32)cc1	none
O=C(CCl)Nc1cccc(S(=O)(=O)NC2=NCCCCC2)c1	uPA generation 2.5µM
COc1ccc([C@H]2C[C@@H](O)[C@H](n3cc(C4CC4)nn3)CN2Cc2cccs2)cc1	none (no result: uPA generation, MmCpn inh, p53 reactivation, ASM inhibitor)
Cc1ccc(/C(N)=N/OC(=O)c2cccs2)cc1	KCNH2 3.1 block -185, hERG WT inh -176, p53 reactivation inconclusive
O=C(CSc1nc2ccccc2c(=O)n1Cc1ccc(F)cc1)NCc1cccs1	KCNH2 3.1 block -95
O=C(c1ccccc1)c1ccc(OCC(O)CN2CCN(Cc3ccccc3)CC2)cc1 (stereo not given)	KCNH2 3.1 block -84.9
O=[N+]([O-])c1cccc(COc2ccccc2CN2CCOCC2)c1	none (no result: MmCpn inh, p53 reactivation)
O=C(O)c1ccccc1N=Nc1c(O)[nH]c2ccc([N+](=O)[O-])cc12	KCNH2 3.1 block -127
CC1CN(C(=O)CN2C(=O)NC3(CCCCCC3)C2=O)CC(C)O1 (stereo not given)	KCNH2 3.1 block -90
CC(C)(C)c1ccc(-n2ncc3c2CCCC3NC(=O)c2ccco2)cc1 (stereo not given)	none (no result: uPA generation, MmCpn inh, p53 reactivation, ASM inhibitor)
CCOC(=O)C1(CCOc2ccccc2)CCN(Cc2cccc(-n3cccn3)c2)CC1	KCNH2 3.1 block -98 (no result: hERG WT inh)
CCOC(=O)C1(CCOc2ccccc2)CCN(Cc2cccc(F)c2)CC1	KCNH2 3.1 block inconclusive (no result: p53 reactivation)
O=C(CNC(=O)OCc1ccccc1)OC(c1ccccc1)c1ccccc1	none (no result: MmCpn inh, p53 reactivation)
CN(C)c1cccc(C(=O)NNC(=O)CN2C(=O)C3CC=CCC3C2=O)c1 (stereo not given)	p53 reactivation 45µM
COCC(C)N1CCC(n2nccc2NC(=O)c2ccccc2Cl)CC1 (stereo not given)	none (no result: MmCpn inh, p53 reactivation, ASM inhibitor)
CC(=NNC(=O)COc1cccc(C)c1)c1cccnc1	none
S=C(NCc1ccc(Cl)cc1)NC1CCN(Cc2ccccc2)CC1	KCNH2 3.1 block -75.7
Cc1cc(C)nc(/N=C(\N)Nc2ccc(OCCC(C)C)cc2)n1	KCNH2 3.1 block -82
CCc1ccc(Nc2nnc(SCC(=O)Nc3sccc3C(N)=O)s2)cc1	ASM inhibitor inconclusive
Cc1cc(C)nc(/N=C(\N)Nc2ccc(OCc3ccccc3)cc2)n1	KCNH2 3.1 block -80
CN(C(=O)c1cccc(NC(=O)Cc2ccc(NC(=O)C3CCN(C(=O)C4CCC4)CC3)cc2)c1)C1CC1	none (no result: MmCpn inh, p53 reactivation)
O=C(COC(=O)/C=C/c1ccccc1)NCc1ccco1	none (no result: uPA generation, MmCpn inh, p53 reactivation, ASM inhibitor)
Cc1cccc(N2CCN(CC(O)COCc3cccs3)CC2)c1C (stereo not given)	KCNH2 3.1 block -98.4, hERG WT inh -79.7
CCOC(=O)[C@H]1[C@H]2COc3ccc(Cl)cc3[C@@H]2N2C(=O)c3cc(F)c(F)cc3NC(=O)[C@@]12C	KCNH2 3.1 block -194
CCC1CCCCN1C(=O)COc1ccc(S(=O)(=O)N2CCOCC2)cc1Cl (stereo not given)	none
COc1ccc(-c2csc(Nc3ncccc3C)n2)cc1OC	p53 reactivation inconclusive
CN(C)S(=O)(=O)c1ccc(N2CCCC2)c(C(=O)N2CCN(c3ccc([N+](=O)[O-])cc3)CC2)c1	KCNH2 3.1 block -115.9, hERG WT inh -82.8
Cc1cccnc1CCNCc1c(C(=O)N2C[C@@H](C)O[C@@H](C)C2)nc2ccc(Cl)cn12	none
CCC(C(=O)N(C(C)C)C(C)C)c1ccccc1 (stereo not given)	KCNH2 3.1 block -146
C[C@H]1CN([C@@H](C)CO)C(=O)c2cc(Br)cnc2O[C@@H]1CN(C)S(=O)(=O)c1ccccc1	none (no result: uPA generation, MmCpn inh, p53 reactivation, ASM inhibitor)
COc1ccc([N+](=O)[O-])cc1NC(=O)COC(C)=O	KCNH2 3.1 block -122.5
O=C(c1cnc(Cl)c(Cl)c1)N1CCN(S(=O)(=O)c2cccs2)CC1	none (no result: uPA generation, MmCpn inh, p53 reactivation, ASM inhibitor)
Cc1cc(C)c2c(CN3CCN(Cc4ccc5c(c4)OCO5)CC3)cc(=O)oc2c1C	KCNH2 3.1 block -92
O=C(CN1C2=NCCCN2c2ccccc21)c1cccc(Br)c1	KCNH2 3.1 block inconclusive
O=C(NCc1nc2ccccc2[nH]1)C1=C[C@@H](C2CCCCC2)C[C@@H](OCCCCO)O1	KCNH2 3.1 block -75
COC(=O)C1=CN(c2ccc(F)cc2)C=C(C(=O)OC)C1c1ccc([N+](=O)[O-])cc1	uPA generation inconclusive, KCNH2 3.1 block inconclusive
COc1cccc(C2C(C#N)=C(N)OC(C(C)(C)C)=C2C#N)c1 (stereo not given)	KCNH2 3.1 block -189.2
